Compounds with a hit are over-represented: about 3% of the library has one in this group of screens.
Chronic BCR inh = chronic active BCR signaling inhibition. ABC-DLBCL IkBa-CBG/CBR reporter, luminescence ratio, 4 h. 340,000 compounds, 0.05% hits. Potency, µM (titrated, usually from 46.1 µM), for inactives: top-dose activity change, negative = inhibition, hits mostly inhibitors; active = well fitted inhibition curve with a large enough effect in the signal ratio, with a control signal flat, not every such curve was filed as active; inconclusive = small, poorly fitted or top-dose-only effect, or effect the other way, or a change in a side signal; the % refers to the signal ratio;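 note: potency is the fitted concentration of half-maximal effect; plate controls were basal doxycycline-induced cells for no effect and cells given 10 µM MG132 for full effect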
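Doxycycline induced both beetle luciferases in TMD8 lymphoma cells; IKK-driven degradation limits the IkappaBalpha-fused green signal, while red luminescence normalises for cell number and nonspecific effects. Compounds tested up to 46 uM, 4 hrs.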
KCNH2 3.1 block = KCNH2 3.1 (human) potassium channel inhibition | activity change, % (tested at about 1.8 µM) | U2OS KCNH2 3.1, thallium flux FluxOr; stronger effect = lower value | 340,000 compounds, 0.95% hits | AID 720553;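 active = maximum activity change below -70%; inconclusive = maximum activity change from -70% to -50%; inactive = maximum activity change above -50%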;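 note: thallium influx rate constant from kinetic fluorescence after stimulation buffer; % is set by controls: 0 for no effect and ±100 for the full control effect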
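Measured as rate of thallium-driven FluxOr signal in transduced U2OS cells carrying the 3.1 channel, read kinetically for 2 min upon stimulation; values are rate constants scaled to DMSO control wells.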
LDHA inh = blocks human lactate dehydrogenase A. purified LDHA, NADH/diaphorase-resazurin fluorescence; stronger effect = lower value. activity change, % (values are at about 110 or 230 µM). 480,000 compounds, 0.15% hits; in the data active = activity change below about -30%; inconclusive = mostly about -25% to -30%;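 note: plate controls were DMSO wells for no effect and wells without enzyme for full effect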
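Human LDH5 at 2 nM final in Tris HCl pH 7.4 with 0.06 mM NADH and 0.2 mM pyruvate, reacted 5 minutes at room temperature. Remaining NADH coupled via diaphorase/resazurin; resorufin fluorescence read at 0 and 20 minutes, normalized to enzyme-free and DMSO wells.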
12-LOX inh = inhibitors of human 12S-lipoxygenase ALOX12; AID 1671190; purified 12hLO, xylenol orange hydroperoxide absorbance; 580,000 compounds, 1.1% hits; Potency, µM (titrated, usually from 108 µM), without a hit: top-dose activity change, negative = inhibition, hits mostly inhibitors; active = well fitted inhibition curve with a large enough effect; inconclusive = small, poorly fitted or top-dose-only effect, or another doubt; inactive = no such curve, though single readings can be large or run the other way; note: potency is the fitted concentration of half-maximal effect; % is set by controls: 0 for no effect and ±100 for the full control effect
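Purified human 12hLO (150 nM final) in 25 mM Hepes, 0.01% Triton X-100, pH 7.0 was preincubated 15 min at room temperature with compound. Then 40 uM arachidonic acid was added, 30 min. Hydroperoxide was read by Fe-XO absorbance ratio 573/405 nm.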
hERG WT inh = blocks the wildtype human KCNH2 potassium channel. U2OS, BacMam KCNH2, thallium flux FluxOr; stronger effect = lower value. AID 720551. activity change, % at 1.84 µM. 340,000 compounds, 0.37% hits;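 active = maximum activity change below -70%; inconclusive = maximum activity change between -70% and -50%; inactive = maximum activity change above -50%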; note: % is set by controls: 0 for no effect and ±100 for the full control effect
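U2OS cells transduced with wild-type KCNH2 virus are loaded with FluxOr dye for 45 min, and thallium flux is measured in kinetic reads before and after stimulation buffer. Rate constants are normalized to DMSO controls.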
ClpP mod = qHTS Assay for Activators of ClpP; ATP-dependent Clp protease proteolytic subunit (Bacillus subtilis (strain 168)), P80244; purified B. subtilis ClpP, FRET peptide cleavage, 20 min; Potency, µM (series often up to 57.5 µM), without a hit: at the top dose activity change, negative = active; 340,000 compounds, 1.9% hits; active = well fitted falling curve with a large enough effect; inconclusive = small, poorly fitted or top-dose-only effect; inactive = no such curve, though single readings can be large or run the other way; note: potency is the fitted concentration of half-maximal effect; the source files actives as falling curves though it sought activators and does not explain the sign; nearly all actives have a fitted effect of over 65% in size
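ClpP 10 microg/mL final, pH 8 Tris/KCl buffer with BSA, glycerol, Tween-20; compound pinned in; FRET-FV substrate; RT 20 min; Ex320/Em430; ΔFRET vs ADEP 5.8 microM, DMSO, no enzyme.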
* hit, by the source's call; u = inconclusive; x = no result given; [ ] = remark or other dose.

SMILES	Chronic BCR inh	KCNH2 3.1 block	LDHA inh	12-LOX inh	hERG WT inh	ClpP mod
Cc1nnc2ccc(N3CCC(C(=O)Nc4ccc5c(c4)OCO5)CC3)nn12	x	x	6	-2%	x	x
Cc1c(-c2ccccc2)oc2c(C(=O)N3CCN(c4ccc([N+](=O)[O-])cc4)CC3)cccc2c1=O	-3%	-71*	-5	-27%	-103*	2%
Cc1ccc(NC(=S)NC2CCSc3ccccc32)cc1C (stereo not given)	u	-8	-2	45µM*	-2	-3%
CN1C[C@@H]2C(c3ccccc3)C3(c4ccc(C#N)cc4)CC2(C3)[C@H]1c1ccccc1 (stereo not given in full)	1%	-112*	-7	-5%	-45	-2%
COC(=O)CCS(=O)(=O)c1ccc(Cc2ccc(S(=O)(=O)CCC(=O)OC)cc2)cc1	x	x	-3	-34%	x	x
O=C(COC(=O)c1cccc(F)c1)Nc1cccnc1Cl	-10%	-7	-6	68%	-4	25µM*
CCOc1ccc(NC(=O)c2c(NCc3cccs3)sc3c2CCCCC3)cc1	-9%	x	1	-28%	x	-2%
Cc1cccc(NC(=O)c2ccc(N(C)C)cc2)c1C	x	x	-7	51%	x	x
CCO[C@H]1CN(C(=O)c2ccccc2OC(F)(F)C(F)F)C[C@@H]1O	x	x	x	-1%	x	x
CCS(=O)(=O)N1CC2(CN(Cc3ccc4c(c3)OCO4)[C@@H](CO)c3[nH]c4cc(OC)ccc4c32)C1	x	x	x	14µM*	x	x
Cc1cccc(N=C2NN=C(c3c(C)[nH]c4ccccc34)CS2)c1	u	1	-7	u	-6	18µM*
O=C(O)c1ccc(Cl)cc1Nc1nc2cc(Cl)ccc2o1	u	3	-9	8.9µM*	-5	x
COc1ccccc1C(=O)N1CCC(N2C[C@H](O)C[C@H]2C(=O)NC2CCCCC2)CC1	x	x	x	-2%	x	x
CCNc1nc(NCC)nc(NC(N)=S)n1	0%	1	-9	-24%	-8	28µM*
Cc1ccc2c(c1)nc1n2[C@@H](CNC(=O)c2cccnc2)COC1	x	x	x	21%[176 µM]	x	x
CCOc1ccc2oc(C(=O)OCC(=O)N3CCCC(C)C3)c(C)c2c1 (stereo not given)	2%	-3	5	1%	-10	28µM*
CCn1c(COc2cccc3cccnc23)nnc1SCC(=O)O	u	-5	4	u	-2	-15%
O=C(CCc1ncc(-c2c(F)cccc2F)o1)Nc1ccc(F)c(F)c1F	x	x	11	25%	x	x
O=C(NCc1ccco1)C12CC3CC(CC(C3)C1)C2	-12%	20	-8	-17%	-2	1%
CCCCS(=O)(=O)Nc1ccc2ncn(C)c(=O)c2c1	9%	5	1	4%	-11	32µM*
CC(=O)N1CCC(C(=O)N2CCC3(CC2)NC(=O)N(c2cccc(Cl)c2)N3)CC1	x	x	x	1.3µM*	x	x
O=c1oc(-c2ccc(O)c(O)c2)cc2cc(O)cc(O)c12	u	-1	17	2.5µM*	-9	5%
O=C(Nc1ccc(F)cc1)C1=C(c2ccccc2)SCCO1	x	x	2	15%	x	x
CC(C)C1N=C2c3ccccc3N=C(SCC(=O)NCc3ccc(Cl)cc3)N2C1=O (stereo not given)	x	x	0	-24%	x	4%
CNC(=S)N/N=C/c1ccc(F)cc1F	x	x	11	u	x	x
SMILES	Chronic BCR inh	KCNH2 3.1 block	LDHA inh	12-LOX inh	hERG WT inh	ClpP mod
CCCN1CCN(CCCNC(=O)Cn2c(-c3cccs3)cc3cc(Cl)ccc32)CC1	x	x	1	-28%	x	32µM*
OCCCc1cn(Cc2ccccc2)c2ccccc12	-2%	-12	-3	-20%	-7	18µM*
O=c1[nH]n(-c2ccccc2)c(=O)c2ccccc12	-1%	-8	-15	3%	-5	-3%
CCNC(=O)N1CCC(OC2CCN(Cc3ccccc3)CC2)CC1	x	x	x	5%	x	x
CCOc1cccc(CNCc2cccs2)c1OCc1ccccc1	x	x	-4	-17%	x	x
Cc1ccc(C(=O)N/C(=C/c2cccs2)C(=O)NCCCn2ccnc2)cc1	-1%	-82*	-7	-4%	-209*	1%
COC(=O)c1cc(OC(=O)c2cc3ccccc3cc2OC)cc(C(=O)OC)c1	x	x	-8	u	x	x
COc1cc(OC)cc(C(=O)NCC(=O)O)c1	x	x	1	u	x	x
Cc1nc2ccc(Cl)cc2cc1C(=O)NCc1cccnc1OC(C)C	x	x	-2	u	x	x
Cc1ccc(NC(=S)NC(NC(=O)C(C)C)C(Cl)(Cl)Cl)cc1 (stereo not given)	x	x	2	-1%	x	x
COc1ccc(C(=O)/C=C/c2ccc(F)c(F)c2)cc1CC(=O)O	x	x	-1	-28%	x	x
Oc1cccc(/C=N/NC(=S)Nc2cccnc2)c1O	u	22	18	45µM*	-2	0%
CCOC(=O)c1cc(NC(=O)CC2CCCC2)cc(C(=O)OCC)c1	x	x	3	-2%	x	x
COc1ccccc1Nc1cc2cc(Br)ccc2c(=O)[nH]1	x	8	12	8.9µM*	-4	-5%
O=C1NN(c2ccc(F)c(Cl)c2)C(=O)/C1=C\c1cccc(OC(=O)c2cccs2)c1	10%	-28	-4	-32%	-4	0%
COc1ccc(/C(C)=N/NC(=O)c2ccc(CSc3cccc4cccnc34)cc2)cc1OC	-15%	u	-1	21%	1	22µM*
O=C(O)Cn1cc(C(C(=O)O)N2CCN(c3ccccc3)CC2)c2ccc(F)cc21 (stereo not given)	x	x	0	u	x	x
O=C(c1ccc(C(F)(F)F)cc1)C1CCCN(C(=O)c2cnccn2)C1 (stereo not given)	-3%	8	-4	-22%	3	x
CCOc1ccc2nc(NCCNC(=O)C(C)C)c(C)cc2c1	-4%	-4	1	2%	6	16µM*
COc1ccc(C(=O)c2c(-c3ccc(OC)cc3)oc3ccccc23)cc1	u	-71*	1	-2%	-13	u
